Out of some 5,500 compounds screened, about 2,000 (36%) were called active. Another 18% or so got no clear call; they are omitted. No stated cut-off is given here; in the data, active means normalized growth mostly below about 0.91 (no sharp cut-off); inconclusive means no clear call, values can overlap the other calls; inactive means mostly above about 0.92. Some of the results follow.
Assay: chemical genetic growth profiling, strain panel (AID 1159580);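 further: tested at 20 µM; growth read once vehicle control cultures reached saturation at 30 °C; 1 = growth at the plate median or of vehicle wells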
Details: S. cerevisiae deletion strains, growth OD

Measured: normalized growth

COc1cc(S(C)=O)ccc1-c1nc2ncccc2[nH]1 (stereo not drawn)
inactive: locus YAL013W, strain DEP1, stronger effect = lower value 1.01 | locus YAL021C, strain ccr4, stronger effect = lower value 0.936 | locus YAL026C, strain drs2, stronger effect = lower value 0.994 | locus YAL030W, strain snc1, stronger effect = lower value 0.976 | locus YBL061C, strain skt5, stronger effect = lower value 0.984 | locus YBR009C, strain hhf1, stronger effect = lower value 0.956 | locus YBR021W, strain FUR4, stronger effect = lower value 0.994 | locus YBR023C, strain chs3, stronger effect = lower value 0.98 | locus YBR171W, strain sec66, stronger effect = lower value 0.977 | locus YBR229C, strain ROT2, stronger effect = lower value 1.01 | locus YBR231C, strain swc5, stronger effect = lower value 1.01 | locus YBR279W, strain paf1, stronger effect = lower value 0.981 | locus YCL011C, strain gbp2, stronger effect = lower value 0.969 | locus YCL016C, strain dcc1, stronger effect = lower value 0.959 | locus YCL029C, strain bik1, stronger effect = lower value 0.985 | locus YCL061C, strain MRC1, stronger effect = lower value 0.984 | locus YCL069W, strain vba3, stronger effect = lower value 0.967 | locus YCR088W, strain abp1, stronger effect = lower value 0.981 | locus YDL005C, strain med2, stronger effect = lower value 0.966 | locus YDL035C, strain GPR1, stronger effect = lower value 1 | locus YDL040C, strain nat1, stronger effect = lower value 0.969 | locus YDL074C, strain BRE1, stronger effect = lower value 1.04 | locus YDL101C, strain DUN1, stronger effect = lower value 0.994 | locus YDL134C, strain PPH21, stronger effect = lower value 1.01 | locus YDL185W, strain tfp1, stronger effect = lower value 0.98 | locus YDL192W, strain arf1, stronger effect = lower value 0.985 | locus YDR001C, strain nth1, stronger effect = lower value 0.963 | locus YDR069C, strain doa4, stronger effect = lower value 0.958 | locus YDR101C, strain arx1, stronger effect = lower value 0.999 | locus YDR137W, strain rgp1, stronger effect = lower value 0.973 | locus YDR150W, strain NUM1, stronger effect = lower value 0.979 | locus YDR159W, strain sac3, stronger effect = lower value 0.96 | locus YDR162C, strain NBP2, stronger effect = lower value 1 | locus YDR195W, strain ref2 0.935 | locus YDR297W, strain sur2, stronger effect = lower value 0.974 | locus YDR318W, strain mcm21, stronger effect = lower value 0.997 | locus YDR334W, strain swr1, stronger effect = lower value 0.97 | locus YDR335W, strain msn5, stronger effect = lower value 0.96 | locus YDR388W, stronger effect = lower value 0.996 | locus YDR392W, strain spt3, stronger effect = lower value 0.848 | locus YDR502C, strain sam2, stronger effect = lower value 0.984 | locus YEL003W, strain gim4, stronger effect = lower value 0.98 | locus YEL037C, strain rad23, stronger effect = lower value 0.975 | locus YEL061C, strain CIN8 (second series), stronger effect = lower value 0.972 | locus YEL061C, strain CIN8, stronger effect = lower value 1 | locus YER015W, strain faa2, stronger effect = lower value 0.982 | locus YER016W, strain bim1, stronger effect = lower value 0.978 | locus YER110C, stronger effect = lower value 0.992 | locus YER111C, strain swi4, stronger effect = lower value 0.972 | locus YER155C, strain BEM2 (second series), stronger effect = lower value 0.994 | locus YER155C, strain BEM2, stronger effect = lower value 0.978 | locus YER167W, strain BCK2, stronger effect = lower value 1.01 | locus YFR010W, strain ubp6, stronger effect = lower value 0.974 | locus YGL078C, strain dbp3, stronger effect = lower value 0.993 | locus YGL086W, strain mad1, stronger effect = lower value 0.995 | locus YGL167C, strain pmr1, stronger effect = lower value 0.941 | locus YGL173C, strain kem1, stronger effect = lower value 0.99 | locus YGL227W, strain vid30, stronger effect = lower value 0.982 | locus YGL240W, strain doc1, stronger effect = lower value 0.999 | locus YGL248W, strain PDE1, stronger effect = lower value 0.995 | locus YGL253W, strain hxk2, stronger effect = lower value 0.987 | locus YGR078C, strain PAC10, stronger effect = lower value 1.02 | locus YGR135W, strain pre9, stronger effect = lower value 0.983 | locus YGR229C, strain SMI1, stronger effect = lower value 1.02 | locus YGR252W, strain gcn5, stronger effect = lower value 1.01 | locus YHR013C, strain ard1, stronger effect = lower value 0.929 | locus YHR027C, strain rpn1, stronger effect = lower value 0.97 | locus YHR030C, strain SLT2, stronger effect = lower value 0.984 | locus YHR079C, strain IRE1 (second series), stronger effect = lower value 0.997 | locus YHR094C, strain hxt1, stronger effect = lower value 0.99 | locus YHR129C, strain ARP1, stronger effect = lower value 1 | locus YHR142W, strain chs7, stronger effect = lower value 0.943 | locus YHR200W, strain rpn10, stronger effect = lower value 0.991 | locus YIL066C, strain RNR3, stronger effect = lower value 0.995 | locus YIL073C, strain SPO22, stronger effect = lower value 0.943 | locus YIL125W, strain kgd1, stronger effect = lower value 0.999 | locus YIR030C, strain dcg1, stronger effect = lower value 0.988 | locus YJL092W, strain hpr5, stronger effect = lower value 0.98 | locus YJL095W, strain BCK1 (second series), stronger effect = lower value 0.972 | locus YJL095W, strain BCK1, stronger effect = lower value 1.03 | locus YJL115W, strain asf1, stronger effect = lower value 0.972 | locus YJL129C, strain trk1, stronger effect = lower value 0.966 | locus YJL134W, strain LCB3, stronger effect = lower value 1.01 | locus YJL154C, strain vps35, stronger effect = lower value 0.972 | locus YJL164C, strain tpk1, stronger effect = lower value 0.941 | locus YJL166W, strain qcr8, stronger effect = lower value 0.984 | locus YJL168C, strain set2, stronger effect = lower value 1 | locus YJL187C, strain SWE1 (second series), stronger effect = lower value 0.989

Source: PubChem BioAssay AID1159580 (chemical genetic matrix, 2015)
